# From PubChem
# A selection: hits, their analogues and other compounds. The true share with any hit is near 4.4%.
# tim10-1 inh = growth inhibitors of tim10-1 mutant yeast, primary screen, luminescence, uHTS | S. cerevisiae tim10-1 ts strain growth, BacTiter-Glo, 24 h | inhibition, % at 20 µM | 330,000 tested, 2.2% active;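 active = inhibition of at least 40%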;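 note: mutant grown at 25 °C; 0% = DMSO wells with yeast and 100% = wells holding no yeast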
# PfHsp90 set2 = growth inhibition of PfHsp90-expressing yeast, primary screen, antimalarial PfHsp90 inhibitor project, S. cerevisiae, BacTiter-Glo luminescence, single point, set 2; BacTiter-Glo ATP, 48 h; yeast lacking PDR1 and PDR3 efflux regulators; inhibition, % at 9.4 µM; 310,000 tested, 0.32% active; AID 504621, 2011;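 active = every replicate shows inhibition above about 80%, whatever the replicate mean, limit read from the data; inconclusive = mean inhibition reaches the set limit but some replicate falls short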;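 note: 0% = DMSO neutral controls and 100% = 20 µM radicicol positive controls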
# tim23-1 inh = growth inhibitors of tim23-1 mutant yeast, primary screen, luminescence, uHTS; S. cerevisiae tim23-1 growth, BacTiter-Glo luminescence, 24 h; inhibition, % at 20 µM; 330,000 tested, 1.3% active;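 active = growth inhibition of the mutant yeast at or above 50%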;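 note: temperature-sensitive mutant grown at 25 °C; plate controls were DMSO-treated mutant yeast for no effect and medium wells lacking yeast for full effect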
# SKKanGAS inh = S. pyogenes SKKanGAS growth inhibitors in kanamycin, primary screen, streptokinase expression inhibitor project, SKKanGAS strain, BacTiter-Glo luminescence; AID 1662, 2009; inhibition, % at 7.5 µM; 6 h; 300,000 tested, 1.3% active;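 active = mean replicate score, as percent of positive control median, at least 50; inconclusive = mean below 50 but one replicate at or above 50; inactive = mean and every replicate below 50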;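 note: strain carries kanamycin resistance gene driven by streptokinase promoter and grows in 40 µg/ml kanamycin; loss of luminescence reflects streptokinase promoter inhibition or plain growth inhibition; 0% = median of DMSO wells and 100% = positive control at its reference dose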
# TIM10 inh = growth inhibitors of isogenic TIM10 control yeast, primary screen, counter-screen for tim10-1 yeast inhibitor project, luminescence, uHTS; S. cerevisiae TIM10 strain growth, BacTiter-Glo luminescence, 24 h; inhibition, % at 10 µM; 330,000 tested, 1.4% active; AID 463195, 2010;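 active = inhibition of 40% or more at the single tested concentration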;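 note: wild-type TIM10 isogenic control strain grown at permissive 25 °C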
# tim10-1 confirm = growth inhibitors of tim10-1 mutant yeast, confirmation, single concentration, luminescence, S. cerevisiae | shares compounds with tim10-1 inh | S. cerevisiae tim10-1 ts strain growth, BacTiter-Glo, 24 h | inhibition, % at 20 µM | 7,400 tested, 56% active;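 active = inhibition of yeast growth at or above a set limit in either of two repeat tests at 20 µM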;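 note: tim10-1 mutant grown at permissive 25 °C to find synthetic lethal compounds; 0% = DMSO yeast wells and 100% = medium wells without yeast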
# The depositor's hits bear a star; u = inconclusive; x = not tested or not shown.
SMILES,tim10-1 inh,PfHsp90 set2,tim23-1 inh,SKKanGAS inh,TIM10 inh,tim10-1 confirm
N#C/C(=N\Nc1cccc(Cl)c1)C(=O)c1ccccc1,41.6*,-17.2,36.5,24.8,14.8,25.4
O=c1c(Cl)c(N2CCOCC2)cnn1-c1ncc(C(F)(F)F)cc1Cl,19.5,-16.5,10.7,6.4,-4.7,x
COc1nc(N(C)C)nc(N(OC)S(=O)(=O)c2ccccc2Cl)n1,21.9,x,21.3,11.6,19.6,x
NC(=O)CCS(=O)(=O)c1ccc(Cl)cc1,-2.5,4.1,11.9,1.5,-17.9,x
Fc1ccc(-c2nc3nc4ccccc4nc3n2Cc2ccco2)cc1,43.0*,9.1,48.8,2.8,35.9,32.5*
CCN(CC)c1nc(-c2cccc(OC)c2O)nc2ccccc12,46.6*,-36.3,26.5,10.2,28.8,36.2*
Cc1ccccc1OCc1n[nH]c(=S)n1Cc1ccccc1,47.3*,-41.4,35.8,-15.2,24.1,21.5
CNC(=O)c1nnsc1S(=O)(=O)c1ccc(Cl)cc1,57.9*,-118.0,32.4,1.1,22.8,46.5*
CCc1ccc(NC(=O)N(Cc2ccco2)C(C)c2cccs2)cc1 (stereo not drawn),41.7*,5.7,29.7,-0.4,21.2,32.8*
Clc1ccccc1-c1nnc2sc(-c3ccncc3)nn12,21.6,3.1,17.8,7.5,5.4,x
NNc1ccc(S(=O)(=O)N2CCCCC2)cn1,10.0,22.2,25.6,x,-7.3,x
CC(C)Sc1ncnc2[nH]ncc12,x,1.6,x,x,x,x
CCc1ccc(CN(C)C(=O)c2cc(COc3cccc4cnccc34)on2)cc1,44.3*,-1.8,40.4,7.8,17.3,1.9
O=C(/C=C/c1cccc(Br)c1)N1CCN(c2ccccn2)CC1,41.6*,-7.7,32.8,-5.0,-22.0,23.9
C[C@H]1CN([C@@H](C)CO)C(=O)Cc2cc(NS(=O)(=O)c3cn(C)cn3)ccc2O[C@@H]1CN(C)C(=O)Nc1ccc(F)cc1,1.7,6.9,9.1,x,1.6,x
CC(C)(C)c1ccc(-c2n[nH]c(=S)n2Cc2ccccc2)cc1,44.6*,17.2,36.7,4.5,29.3,38.0*
CC(=O)n1c2ccccc2c2ccccc21,24.7,-24.0,13.2,-1.5,21.1,x
O=c1ccn([C@@H]2O[C@H](CNCc3ccc(-n4cccn4)cc3)[C@@H](O)[C@H]2O)c(=O)[nH]1,x,15.7,x,x,x,x
COc1cc(OC)cc(C(=O)N[C@H](C(=O)OCC(=O)Nc2cccnc2Cl)C(C)C)c1,-3.7,20.5,9.4,x,5.5,x
N/C(=N\OC(=O)c1ccc(Cl)cc1)c1ccc(Cl)cc1,43.2*,7.2,23.3,-5.3,11.8,33.6*
O=C(O)c1ccc(NC(=S)NCc2ccccc2)cc1,-5.9,-6.1,-3.5,-2.3,11.8,x
COc1ccc(Nc2ccc(OC)cc2)cc1,24.5,x,20.6,1.2,21.4,x
O=C(Nc1nnc(C2=COCCO2)o1)c1ccc(Cl)cc1,56.8*,-33.2,23.5,25.6,11.2,31.5*
O=C(CSc1ccccc1C(=O)NCc1ccccc1)NC12CC3CC(CC(C3)C1)C2,40.0*,1.9,33.5,-0.4,35.2,31.8*
CCc1nc(C)cn1S(=O)(=O)c1cc(Br)c(C)cc1OC,43.6*,8.0,30.2,4.0,25.2,17.4
SMILES,tim10-1 inh,PfHsp90 set2,tim23-1 inh,SKKanGAS inh,TIM10 inh,tim10-1 confirm
Cc1onc(-c2ccccc2)c1C(=O)OCC(=O)NC(C)c1ccc(Cl)cc1 (stereo not drawn),9.4,-6.0,25.1,x,-11.6,x
CCCCn1c(-c2csc3c2CCC(C)C3)n[nH]c1=S (stereo not drawn),51.3*,-6.9,39.3,1.3,19.7,24.5
Cc1ccc(CN(C)C(=O)COc2ccc(S(=O)(=O)N3CCCC3)cc2[N+](=O)[O-])c(C)c1,26.3,10.9,26.0,x,10.4,x
CSc1ccccc1C(=O)OCC(=O)Nc1cccnc1Cl,2.6,-20.9,2.0,x,-0.9,x
COc1ccc(/C=C2\CCC/C(=C\c3ccc(OC)c(OC)c3OC)C2=O)c(OC)c1OC,40.7*,-10.1,35.3,-7.0,20.5,22.1
COC(=O)c1ccc(N2CCN(S(=O)(=O)c3ccccc3)CC2)c([N+](=O)[O-])c1,42.4*,-14.1,30.5,-0.2,3.2,14.9
Cc1sc(NC(=O)c2ccco2)c(C(c2cccnc2)N2CCCC2)c1C (stereo not drawn),52.2*,x,49.2,8.0,22.1,45.0*
CC(=O)n1cc(CO)c2ccccc21,-12.6,-25.2,2.3,1.2,-2.1,x
c1csc(-c2nnc(Cc3cccc4ccccc34)o2)c1,45.2*,x,25.7,8.8,5.5,22.5
CCc1nnc(N/N=C/c2ccc(N3CCC(C)CC3)c([N+](=O)[O-])c2)n1N,47.6*,-47.0,30.6,0.0,36.1,42.0*
COc1ccc(-c2nnc(SCc3cc(C)ccc3C)n2N)cc1,41.7*,0.6,44.8,7.8,39.5,39.0*
COC(=O)[C@]1(C)N[C@H](c2ccc(SC3CCCCC3)c(OC)c2)[C@@H]2C(=O)N(C)C(=O)[C@@H]21,11.5,4.4,17.7,4.6,15.2,x
O=[N+]([O-])c1c(C(Cl)Cl)nn(-c2ccccc2)c1N1CCOCC1,43.6*,-34.9,44.2,-2.5,29.2,35.1*
O=C(c1csc2c1CCCC2)N1CCN(c2cccc(C(F)(F)F)c2)CC1,56.0*,x,33.4,14.4,30.1,33.0*
COc1cccc(C2=NCCc3cc4c(cc32)OCO4)c1OC,19.2,-1.7,9.6,13.6,8.7,x
Cc1cccc(C)c1-n1c(C)cc(/C=N/NC(=O)CSc2ncccn2)c1C,17.7,-4.7,22.9,4.9,23.7,x
CCn1c(SCc2nc3ccccc3c(=O)[nH]2)nc2ccccc21,44.1*,1.5,20.7,8.7,11.6,24.5
Cc1cc(C)cc(-n2ncc3c2CCCC3NC(=O)c2csnn2)c1 (stereo not drawn),41.5*,-4.3,42.2,-1.2,17.1,26.6
C[C@H](CO)N1C[C@H](C)[C@@H](CN(C)S(=O)(=O)c2ccccc2)Oc2ccc(NS(=O)(=O)c3ccccc3)cc2C1=O,-0.9,9.3,4.5,x,2.7,x
C(=N\N1CCOCC1)/c1cn(-c2ccccc2)nc1-c1ccccc1,48.9*,13.2,49.6,-16.5,7.7,39.8*
CCc1ccccc1NC(=O)CCc1c(C)nn(-c2ccc(N3CCOCC3)nn2)c1C,61.7*,-61.9,9.8,-9.9,11.8,-8.8
O=S(=O)(c1ccccc1)N1CCC(=NO)CC1,8.9,-1.0,13.4,-13.1,-17.0,x
